Test results: PubChem BioAssay (NCATS)
Records with an inconclusive call do not appear. Where a call stands in place of a potency, no number is given. Active and inactive are the calls of the source. Unless noted, calls come from the whole dose curve.

Assays:
[1] = qHTS for Inhibitors of the Functional Ribonucleoprotein Complex (vRNP) of Lassa (LASV) Arenavirus: Viability assay - alamar blue signal for LASV Primary Screen (AID 1347083; calls by dose curve; tested in HEK293 reporter line; note: nearly all actives have a fitted effect of over 80% in size)
[2] = qHTS for Inhibitors of the Functional Ribonucleoprotein Complex (vRNP) of Lymphocytic Choriomeningitis Arenaviruses (LCMV): Viability assay - alamar blue signal for LCMV Primary Screen (AID 1347085; calls by dose curve; tested in HEK293 reporter line; note: nearly all actives have a fitted effect of over 80% in size)
[3] = biological target: Nucleoprotein (Lymphocytic choriomeningitis virus (strain Armstrong)) (UniProt P09992); assay: qHTS for Inhibitors of the Functional Ribonucleoprotein Complex (vRNP) of Lymphocytic Choriomeningitis Arenaviruses (LCMV): LCMV Primary Screen - GLuc reporter signal (AID 1347086); note: nearly all actives have a fitted effect of over 70% in size
Potency is the fitted concentration of half-maximal effect.

Sequence of Nucleoprotein (Lymphocytic choriomeningitis virus (strain Armstrong)) (P09992 whole entry, looked up): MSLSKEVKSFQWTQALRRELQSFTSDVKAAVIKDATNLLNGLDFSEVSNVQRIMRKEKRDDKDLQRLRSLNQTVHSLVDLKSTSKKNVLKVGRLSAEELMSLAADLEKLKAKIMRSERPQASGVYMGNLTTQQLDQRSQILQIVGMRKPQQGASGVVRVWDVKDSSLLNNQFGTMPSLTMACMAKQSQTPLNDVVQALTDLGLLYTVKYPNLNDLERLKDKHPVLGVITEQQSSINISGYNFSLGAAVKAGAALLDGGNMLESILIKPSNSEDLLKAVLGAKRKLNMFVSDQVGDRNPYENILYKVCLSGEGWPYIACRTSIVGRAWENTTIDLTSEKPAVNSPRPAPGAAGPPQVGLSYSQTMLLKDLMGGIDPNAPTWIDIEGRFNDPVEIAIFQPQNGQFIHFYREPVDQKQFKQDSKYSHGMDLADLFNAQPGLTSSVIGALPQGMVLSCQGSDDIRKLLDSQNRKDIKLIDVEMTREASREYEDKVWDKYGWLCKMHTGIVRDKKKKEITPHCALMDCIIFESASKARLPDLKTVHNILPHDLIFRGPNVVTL

With `COc1ccc(CC2SC(=O)NC2=O)cc1C(=O)NCc1ccc(C(F)(F)F)cc1` (configuration not stated) the Potency [1] was “inactive”, the Potency [2] was 38500 nM (active) and the Potency [3] was “inactive”.
In the case of `O=C(O)CC[N+](=O)[O-]`, the Potency [1] is reported as “inactive”, the Potency [2] is reported as “inactive” and the Potency [3] is reported as “inactive”.
In the case of `CC1(C)OC2=C(C(=O)c3ccccc3C2=O)[C@H](NCc2ccccc2)[C@H]1O`, the Potency [1] is reported as 3060 nM (active), the Potency [2] is reported as 2170 nM (active) and the Potency [3] is reported as 863 nM (active).
In the case of `COc1nc(C)cnc1NS(=O)(=O)c1cccnc1-c1ccc(-c2nnco2)cc1`, the Potency [1] is reported as “inactive”, the Potency [2] is reported as “inactive” and the Potency [3] is reported as “inactive”.
With `COc1ccc2cc(CCC(C)=O)ccc2c1` the Potency [1] was “inactive”, the Potency [2] was “inactive” and the Potency [3] was “inactive”.
With `COc1ccc(-c2c(-c3ccc(O)cc3O)n[nH]c2C)cc1` the Potency [1] was “inactive”, the Potency [2] was “inactive” and the Potency [3] was “inactive”.
In the case of `CC(C)NC(C)Cc1ccc(I)cc1` (configuration not stated), the Potency [1] is reported as “inactive”, the Potency [2] is reported as “inactive” and the Potency [3] is reported as “inactive”.
In the case of `CC(C)Oc1cccnc1N(C)C1CCN(Cc2ccccc2)CC1`, the Potency [1] is reported as “inactive”, the Potency [2] is reported as “inactive” and the Potency [3] is reported as “inactive”.
In the case of `CC[C@@H]1C(=O)N(C)c2cnc(Nc3ccc(C(=O)NC4CCN(C)CC4)cc3OC)nc2N1C1CCCC1`, the Potency [1] is reported as 48.5 nM (active), the Potency [2] is reported as 153 nM (active) and the Potency [3] is reported as 30.6 nM (active).
For `CC(C)(C)c1nnc(NS(=O)(=O)c2ccccc2)s1`, the Potency [1] was “inactive”, the Potency [2] was “inactive” and the Potency [3] was “inactive”.
In the case of `Clc1cnc(Oc2ccc(Oc3ncc(Cl)cc3Cl)cc2)c(Cl)c1`, the Potency [1] is reported as “inactive”, the Potency [2] is reported as “inactive” and the Potency [3] is reported as “inactive”.
With `N#Cc1c(O)c2c(-c3ccc(-c4ccccc4O)cc3)csc2[nH]c1=O` the Potency [1] was “inactive”, the Potency [2] was “inactive” and the Potency [3] was “inactive”.
In the case of `Cn1c(Nc2ccc(C(F)(F)F)cc2)nc2cc(Oc3ccnc(-c4ncc(C(F)(F)F)[nH]4)c3)ccc21`, the Potency [1] is reported as 2430 nM (active), the Potency [2] is reported as 8630 nM (active) and the Potency [3] is reported as “inactive”.
With `CCCN1CCO[C@@H]2c3cc(O)ccc3OC[C@H]21` the Potency [1] was “inactive”, the Potency [2] was “inactive” and the Potency [3] was “inactive”.
For `CS(=O)(=O)Nc1ccc([N+](=O)[O-])cc1Oc1ccccc1`, the Potency [1] was “inactive”, the Potency [2] was “inactive” and the Potency [3] was “inactive”.
In the case of `Cc1c(C(=O)Nc2ccc(N3C[C@@H](C)O[C@@H](C)C3)nc2)cccc1-c1ccc(OC(F)(F)F)cc1`, the Potency [1] is reported as “inactive”, the Potency [2] is reported as “inactive” and the Potency [3] is reported as “inactive”.
In the case of `COc1cc2c(Oc3ccc(-c4cnc(Nc5ccc(F)cc5)n(C)c4=O)cc3F)ccnc2cc1OCCCN1CCOCC1`, the Potency [1] is reported as 15300 nM (active), the Potency [2] is reported as 21700 nM (active) and the Potency [3] is reported as 24300 nM (active).
With `C=CCN1CC[C@]23CCCCC2[C@H]1Cc1ccc(O)cc13` (some centres not stated) the Potency [1] was “inactive”, the Potency [2] was “inactive” and the Potency [3] was “inactive”.
In the case of `O=C(O)CCC1CCC(c2cc(F)ccc2F)(S(=O)(=O)c2ccc(Cl)cc2)CC1` (configuration not stated), the Potency [1] is reported as “inactive”, the Potency [2] is reported as “inactive” and the Potency [3] is reported as “inactive”.
With `CCNC(=O)c1noc(-c2cc(C(C)C)c(O)cc2O)c1-c1ccc(CN2CCOCC2)cc1` the Potency [1] was 273 nM (active), the Potency [2] was 544 nM (active) and the Potency [3] was 306 nM (active).
In the case of `O=C(NCCS(=O)(=O)c1ccc(C(F)(F)F)cn1)c1ccc(Cl)cc1`, the Potency [1] is reported as “inactive”, the Potency [2] is reported as “inactive” and the Potency [3] is reported as “inactive”.
For `CC(C)CCCC(C)CCCC(C)CCCCC(C)CCCC(C)CCCC(C)C` (configuration not stated), the Potency [1] was “inactive”, the Potency [2] was “inactive” and the Potency [3] was “inactive”.
In the case of `Clc1ccc(-c2nc3sccn3c2C=NOCc2ccc(Cl)c(Cl)c2)cc1`, the Potency [1] is reported as “inactive”, the Potency [2] is reported as “inactive” and the Potency [3] is reported as “inactive”.
For `COc1ccc(CCN2CCN(CCCc3ccccc3)CC2)cc1OC`, the Potency [1] was “inactive”, the Potency [2] was “inactive” and the Potency [3] was “inactive”.
With `Nc1ccccc1NC(=O)c1ccc(CNc2nccc(-c3cccnc3)n2)cc1` the Potency [1] was 6850 nM (active), the Potency [2] was 12200 nM (active) and the Potency [3] was “inactive”.
In the case of `C[C@]12CCC3C(CC[C@H]4C[C@H](O)CC[C@]34C)C1CC[C@@H]2C(=O)CO` (some centres not stated), the Potency [1] is reported as “inactive”, the Potency [2] is reported as “inactive” and the Potency [3] is reported as “inactive”.
In the case of `C=CCn1c(=O)c2cnc(Nc3ccc(N4CCN(C)CC4)cc3)nc2n1-c1cccc(C(C)(C)O)n1`, the Potency [1] is reported as 172 nM (active), the Potency [2] is reported as 611 nM (active) and the Potency [3] is reported as 968 nM (active).
For `CCOC(=O)c1c(C)n(C)c2ccc(O)cc12`, the Potency [1] was “inactive”, the Potency [2] was “inactive” and the Potency [3] was “inactive”.
In the case of `CCCN(CCC)[C@@H]1CCc2ccc(O)cc2C1`, the Potency [1] is reported as “inactive”, the Potency [2] is reported as “inactive” and the Potency [3] is reported as “inactive”.
With `COc1cc2nc(N3CCCN(C)CC3)nc(NC3CCN(Cc4ccccc4)CC3)c2cc1OC` the Potency [1] was 611 nM (active), the Potency [2] was 21700 nM (active) and the Potency [3] was 12200 nM (active).
For `CNCCc1ccc(O)c(O)c1`, the Potency [1] was “inactive”, the Potency [2] was “inactive” and the Potency [3] was “inactive”.
For `CCOc1ccc(Cc2cc([C@@H]3O[C@H](CO)[C@@H](O)[C@H](O)[C@@H]3O)ccc2Cl)cc1`, the Potency [1] was “inactive”, the Potency [2] was “inactive” and the Potency [3] was “inactive”.
With `CN1C2CCC1CC(OC(=O)c1cc(Cl)cc(Cl)c1)C2` (configuration not stated) the Potency [1] was “inactive”, the Potency [2] was “inactive” and the Potency [3] was “inactive”.
For `CN(C)c1ccc(N=NS(=O)(=O)O)cc1`, the Potency [1] was “inactive”, the Potency [2] was “inactive” and the Potency [3] was “inactive”.
